About 22,000 (6.9%) of roughly 320,000 compounds were called active. Where a call stands in place of a potency, no number is given. Another 27% or so got no clear call; they are omitted. This is one part of a sample in which actives are shown more often than they occur. Calls come from the whole dose curve; as a rule, active = well fitted inhibition curve with a large enough effect; inconclusive = small, poorly fitted or top-dose-only effect, or another doubt; inactive = no such curve, though single readings can be large or run the other way.
Potency is the fitted concentration of half-maximal effect.

A short description of this test: Primary qHTS for delayed death inhibitors of the malarial parasite plastid, 96 hour incubation. Conditions: P. falciparum luciferase reporter growth; series mostly up to 28.7 µM. The gist of the method: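 Two-generation exposure (96 h) targets delayed-death phenotype. Reporter parasites carrying integrated firefly luciferase, in red cells at 2% hematocrit and 0.05% parasitemia final, kept at 37 C, 5% CO2; luminescence loss indicates inhibition.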
In the case of `CC(C)Cc1nnc(NC(=O)CCC(=O)Nc2ccc3cn[nH]c3c2)s1`, the Potency entry is “inactive”.
In the case of `CCOc1ccc(NC(=O)c2ccc(NC(=O)C3CCCO3)cc2)cc1` (stereo not drawn), the Potency result is “inactive”.
For `CCN(CCNC(=O)C1=C(C)C(=O)OC12CCC(C)CC2)c1ccccc1` (stereo not drawn), the Potency entry was “inactive”.
Turning to `COc1ccc(C2=NOC(COC(=O)c3ccc4ccccc4n3)C2)cc1` (stereo not drawn), the Potency entry was “inactive”.
Under `COc1ccc(NC(=O)NCc2ccc3c(c2)OCO3)c(OC)c1` stands “inactive”.
On to `COc1ccc(C2=NOC(Cn3nc(C(=O)NCc4ccc5c(c4)OCO5)cc3-c3ccccc3)C2)cc1` (stereo not drawn), for which the Potency is 10.4 µM (active).
With `Cc1ccc(NC(=O)COC(=O)CNC(=O)c2ccc(Cl)cc2Cl)cc1S(=O)(=O)N1CCOCC1`, the Potency result is “inactive”.
`Cc1c(C)n(Cc2ccc(Cl)cc2)c2ccc(C(=O)NCCCN3CCOCC3)cc12`: the Potency result is “inactive”.
Turning to `O=C(COc1ccc(-n2cnnn2)cc1)Nc1ccccc1Cl`, the Potency result is “inactive”.
Under `CC(C)(C)c1nc(NCC2CCCO2)c2nnn(Cc3ccccc3)c2n1` (stereo not drawn) stands “inactive”; under `COc1ccc(CCNc2ncnc3c2nnn3Cc2ccccc2)cc1`, 2.94 µM (active); under `Clc1ccc(Nc2ncnc3c2nnn3Cc2ccccc2)cc1`, “inactive”.
With `COc1ccccc1CCNC(=O)CN1C(=O)NC2(CCCC2)C1=O` the entry was “inactive”.
Turning to `COc1ccc(CCNS(=O)(=O)c2cccc([N+](=O)[O-])c2)cc1`, the Potency entry is “inactive”.
On to `COC(=O)CNS(=O)(=O)c1ccc(OC)cc1`, for which the Potency result is “inactive”.
`COc1ccc(S(=O)(=O)NCCc2cc3ccc(C)c(C)c3[nH]c2=O)cc1`: the Potency is 8.28 µM (active).
As to `COc1ccc2[nH]c(C(=O)Nc3ccccc3Cl)cc2c1`, the Potency entry is “inactive”.
For `CN(C(=O)CN1C(=O)S/C(=C\c2ccccc2F)C1=O)C1CCS(=O)(=O)C1` (stereo not drawn), the Potency result is “inactive”.
Consider `CCN(C(=O)CN1C(=O)/C(=C/c2ccc(F)cc2)SC1=S)C1CCS(=O)(=O)C1` (stereo not drawn), for which the Potency is 11.7 µM (active).
As for `CN(C(=O)CCN1C(=O)/C(=C/c2ccccc2F)SC1=S)C1CCS(=O)(=O)C1` (stereo not drawn), the Potency result was “inactive”.
`CC(C)NC(=O)COCc1cc(-c2ccc3c(c2)OCO3)on1`: the Potency entry is “inactive”.
Turning to `Cn1cccc1C(=O)NNC(=O)COc1ccc(Br)cc1`, the Potency entry is “inactive”.
With `O=C(CSc1nnc2n1CCCN2)c1ccccc1` the entry was “inactive”; with `Cc1c(OC(C)C(=O)NCC2CCC(C(=O)O)CC2)ccc2c1oc(=O)c1ccccc12` (stereo not drawn), 13.1 µM (active).
On to `Cc1c(OC(C)C(=O)N[C@@H](Cc2ccccc2)C(=O)O)ccc2c3c(c(=O)oc12)CCCC3` (stereo partly drawn), for which the Potency result was “inactive”.
With `Cc1c(C)c2ccc(OCC(=O)N3CCC(C(=O)O)CC3)c(C)c2oc1=O` the entry was “inactive”; with `CCC(C(=O)NCc1cccnc1)n1nc(C)c2sc3ccccc3c2c1=O` (stereo not drawn), “inactive”.
Turning to `O=C(C1CCCN(S(=O)(=O)c2ccccc2)C1)N1CCN(c2ccc(F)cc2)CC1` (stereo not drawn), the Potency entry is “inactive”.
